# Results taken from ChEMBL document CHEMBL4888484, “Replenishing the malaria drug discovery pipeline: Screening and hit evaluation of the MMV Hit Generation Library 1 (HGL1) against asexual blood stage Plasmodium falciparum ,using a nano luciferase reporter read-out” (2022).
# In all, about 4,800 compounds went through this assay and about 410 (8.5%) showed an effect of 50% or more. The entries come from a sample that favours strong results as a whole.
# System: Plasmodium falciparum
# Test: Confirmatory screen in NF54 pLDH assay, in single point, at 2uM, 72h
# Assay type: functional, Erythrocyte
# Settings: timepoint 72 hour
row,SMILES,% Inhibition [%]
1,Cc1ccc(-c2nn(Cn3nc(C)c(Cl)c3C)c(-c3ccc(C)cc3)c2Br)cc1,-12
2,O=C(C1CN(c2ncc(C(F)(F)F)cc2Cl)C1)N1CCCC1,11
3,Cc1cc(N)n(-c2nc(-c3ccccc3)cc(=O)[nH]2)n1,-1
4,CCN(CCN(C)C)C(=O)c1cccc(-c2ccc3nccc(N)c3c2)c1,96
5,C#CCNC(=O)[C@H](C#N)c1nc(C)c(C)s1,10
6,CC[C@@](C)(C(=O)NC1CCCC1)N(Cc1ccco1)C(=O)c1ccc2c(c1)OCO2,-9
7,NC(=O)c1nnn2c1C(=O)N[C@H](c1ccc(Cl)cc1)C2,-13
8,CCN(C)C1(CNC(=O)c2ccc(-c3cc(F)ccc3O)cc2)CCCC1,11
9,O=C(c1[nH]nc(C2CC2)c1Br)N1CCC12CCC2,-3
10,Cc1ccc(Nc2ccc(N3CCNCC3)nn2)nc1,58
11,O=C(CCC(=O)Nc1cccnc1)NCc1ccc2c(c1)OCO2,6
12,N#Cc1c(CN2CCOCC2)cc(=O)n2c1[nH]c1ccccc12,0
13,Cc1nnc2sc(-c3cnn(-c4ccccn4)c3C(F)(F)F)nn12,-4
14,Cc1cc(Cl)ccc1S(=O)(=O)N1CCc2nnc([C@H]3CCN(C(C)C)C3)n2CC1,10
15,Cc1ccc(OCc2cccc(C(=O)N3CCC[C@@H]3CN3CCCCC3)c2)cn1,9
16,Cc1cccc(NC(=O)c2cc(C)nc3c2c(C)nn3-c2ccc(F)cc2)c1,0
17,CN1CCC(n2ncc3[nH]c(-c4ccc(C(F)(F)F)cc4)nc32)CC1,99
18,CCc1ccc(/C=C/c2c[nH]c3ccccc23)[n+](CC)c1,88
19,Cc1cnc(NC(=O)c2ccc3ncoc3c2)c(Br)c1,15
20,C[C@H](NC(=O)c1cocn1)c1ccccc1NC(=O)c1cocn1,-7
21,N#CC1CCC(Nc2cnn(-c3ccncc3)c2)CC1 (stereo not drawn),11

row,SMILES,% Inhibition [%]
1,CN(C)CCCNCc1ccccc1F,10
2,Cc1c(NC(=O)N2CCC(C)C(n3ccnc3)C2)cccc1N(C)C (stereo not drawn),7
3,Nc1nc2c(s1)CN(CCc1ccccc1)CC2,41
4,CCc1nnc2ccc(S(=O)(=O)N(CC#N)c3ccccc3)cn12,-16
5,Cc1cnc([C@H](C)NC(=O)c2conc2C(C)(C)N)s1,9
6,C[C@H]1C[C@@H](O)CCN1C(=O)c1cccc2sc(C(F)(F)F)nc12,3
7,NC(=NCCOc1ccc(Br)cc1)N1CCOCC1,8
8,COc1ccc(N2CCN(C(=O)c3ccc(F)cc3)[C@@H](C)C2=O)cc1,11
9,Cn1ncc2c(N3CC(=O)N(C4CC4)C3)ncnc21,-15
10,Cc1ccc(-n2nc(C)cc2NC(=O)CN2CCCN(c3ccc(C(F)(F)F)cn3)CC2)cc1,9
11,COc1cccc(CC(=O)N2CCc3nc(N4CCC(C)CC4)nc(Oc4ccccc4OC)c3C2)c1,61
12,Cc1ccc(S(=O)(=O)Nc2c(S(=O)(=O)c3ccc(C)cc3)c3nc4ccccc4nc3n2C[C@H]2CCCO2)cc1,8
13,COC(=O)[C@H](C)N(C(=O)CO)c1c(C)cccc1C,10
14,CC(C)(c1ccc(F)cc1)C1(NC(=O)CCc2nccs2)CC1,-12
15,CC1CCC2C(CCC(C)N2C(=O)c2cc3nc4c(c(C(F)(F)F)n3n2)CCc2ccccc2-4)C1 (stereo not drawn),1
16,Cc1ccc(N(C)CC(=O)N2CCC2)c(Br)c1,-7
17,O=S1(=O)N=C(NC[C@@H](O)Cc2ccccc2)c2ccccc21,7
18,CC1(C)c2ccccc2CCN1C(=O)CCc1ncc(-c2ccccc2)o1,8
19,O=C1CCC[C@H](O)N1Cc1ccc(F)cc1,8
20,CC(CNc1ccccn1)N1CCOCC1C (stereo not drawn),0
21,COc1ccc(CNCc2ccc(C)cc2)cc1Cn1ccnc1,69

row,SMILES,% Inhibition [%]
1,CC[n+]1c(/C=C/N(C)c2ccccc2)oc2ccccc21,76
2,Cc1nn(-c2ncccn2)c2c1[C@@H](c1ccccc1)CC(=O)N2,-15
3,CCOc1c(CNC[C@H](C)O)cc(Br)cc1OC,5
4,CCC(CC)C(=O)Nc1cc(C2CC2)nn1-c1nc(-c2ccccc2)cc(=O)[nH]1,45
5,CCCOc1cc(=O)c(C(=O)N2CCCC2)nn1-c1ccc(C)cc1,0
6,Cc1nc(CNS(=O)(=O)Cc2ccc(F)c(Cl)c2)sc1C,3
7,COc1ccc(-c2nccn3cc(C(=O)N4CCCCCC4)nc23)cc1,4
8,CCNc1nc(C)cc(Nc2ccc(NS(=O)(=O)c3c(C)noc3C)cc2)n1,100
9,COc1ccc(CCNCC(=O)Nc2c3c(nc4ccccc24)N(C)CC3)cc1OC,6
10,COc1ccccc1CC(=O)N(c1nc(C)cs1)C1CC1,-8
11,CC(=Cc1cn(C(C)(C)C)nn1)c1nc(C)c(C#N)c(=O)[nH]1,10
12,O=C(CNc1cc(F)c(F)cc1F)NC(=O)NCC(F)(F)F,-5
13,Oc1cc(OCc2ccccc2F)ccc1-c1[nH]ncc1-c1ccccc1,72
14,O=C(NCCCc1ccccc1)[C@H]1CCCN(c2nc3ccccc3[nH]2)C1,-4
15,CN(C(=O)c1n[nH]c2c1CCC2)[C@H]1CCCc2c1cnn2C,-4
16,COc1ccc(-[n+]2c(-c3ccc(-c4ccccc4)cc3)cn3c2COCC3)cc1,60
17,O=C1C2CC2C(=O)N1Cc1ccccc1 (stereo not drawn),10
18,c1ccc(CCNc2nc(-c3ccccn3)cs2)cc1,31
19,CCOC(=O)c1nc[nH]c1-n1nc(C)cc1C,7
20,COC(=O)C1C2CCC(C2)C1NC(=O)c1ccncc1 (stereo not drawn),2
21,O=C(NCc1ccco1)c1nc(-c2ccncc2)cs1,10
